# Most compounds without a hit are left out; they make up all but 2.2% or so of the library.
# CSC inhib – blocks cancer stem cells. cancer stem cell-like cells viability, luminescence. inhibition, % at 7.5 µM. 1.1% of 300,000 active. AID 2717; in the data active = inhibition above about 75%; inconclusive = no clear call, values can overlap the other calls; tested in HMLE shEcad cells
# Beta apoptosis – blocks beta cell apoptosis | INS-1E cytokine-induced death, ATP luminescence, 48 h; percent of positive-control rescue, neutral wells zero | protection from apoptosis, % (test concentration not listed) | 0.8% of 300,000 active | AID 435005;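 active = Every replicate reaches about 75%, or at least half do and their mean reaches it too, limit read from the data; inconclusive = At least half of replicates reach the limit but their mean does not; inactive = Under half of replicates reach the limit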;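 also: 0% = cytokine-treated negative control wells and 100% = positive control rescue; higher means more ATP so stronger rescue from cytokine killing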
# Shn3 3UTR inh – reduces Shn3 3'UTR luciferase signal in osteoblasts; Clone20 osteoblast Shn3 3'UTR firefly luciferase, 24 h; inhibition, % at 12.5 µM; 0.52% of 360,000 active;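 active = mean inhibition of at least 75% with every replicate also reaching 75%; inconclusive = mean inhibition at least 75% but some replicate below; inactive = mean inhibition below 75%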;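 also: 0% = median of neutral control wells and 100% = pilot-screen positive control compound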
# PfHsp90 set2 – reduces growth (ATP signal) of yeast expressing P. falciparum Hsp90 | S. cerevisiae expressing PfHsp90, BacTiter-Glo ATP, 48 h; yeast lacking PDR1 and PDR3 efflux regulators | inhibition, % at 9.4 µM | 0.32% of 310,000 active | AID 504621;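 active = every replicate shows inhibition above about 80%, whatever the replicate mean, limit read from the data; inconclusive = mean inhibition reaches the set limit but some replicate falls short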;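 also: 0% = DMSO neutral controls and 100% = 20 µM radicicol positive controls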
# Calb FLC – affects C. albicans growth with fluconazole | C. albicans CaCi-2 (fluconazole-resistant clinical isolate) + fluconazole, Alamar Blue growth, 48 h | growth inhibition, % (no concentration beside the values) | 0.57% of 300,000 active | AID 1979;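 active = growth inhibition above about 58% in most replicates, limit read from the data, passing the limit was not always enough; inconclusive = exactly half the replicates above a set limit; inactive = most replicates below a set limit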;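 also: all wells also contain fluconazole at 8 µg/ml as a sub-toxic cotreatment; 0% = median of DMSO wells and 100% = median of geldanamycin control wells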
# Starred values were filed as active, the others as inactive; u = inconclusive; x = not tested or not shown; ! = a repeat was not active.
SMILES,CSC inhib,Beta apoptosis,Shn3 3UTR inh,PfHsp90 set2,Calb FLC
O=C(Cc1ccccc1)N/N=C/c1ccccc1Cl,6,2,-15,6,116*
O=C1CCCN1CCC1CCN(C2CC(=O)N(c3ccc(Cl)cc3)C2=O)CC1 (stereo not given),-9,x,-14,102*,u
Cc1cc(C)c(C)c(C(=O)C(=O)c2ccccc2)c1,x,x,-6,18,x
CC(C)c1ccc(NC(=O)Cc2cn(C)c3ccccc23)cc1,1,4,-14,-14,114*
Cc1occc1-c1nnc(SCC(=O)NC2CCC(C)CC2)o1 (stereo not given),x,-3,-1,-11,x
CCOC(=O)c1ccc(NC(=S)NCCc2ccc(F)cc2)cc1,17,-3,10,2,13
CCc1ccc(CNCc2ccc(OCC(O)CN(C)Cc3ccccc3)cc2)nc1 (stereo not given),3,39,86*,-8,2
CCOC(=O)CNC(=O)C1(NC(=O)CNC(=O)OCc2ccccc2)CCCC1,x,x,91*,6,x
Cc1cc(C(=O)NNC(=O)[C@H](C)NC(=O)c2ccc(Br)cc2)c(C)o1,-20,-1,5,-5,x
COc1ccccc1N1CCN(CCCOc2ccc(F)cc2)CC1,0,0,-1,5,-17
C=C(C)COc1ccc(-c2n[nH]c(C)c2Oc2ccccc2OC)c(O)c1,-7,7,26,-36,8
CCN(c1ccccc1)S(=O)(=O)c1ccc(Cl)c(NC(=O)CN(C)C2CCN(C)CC2)c1,-4,11,3,31,78*
O=C(COC(=O)COc1ccc(Br)cc1)NC1CCS(=O)(=O)C1 (stereo not given),x,x,9,x,x
Cc1ccc(S(=O)(=O)N2[C@@H](c3ccc(C(C)(C)C)cc3)C(C(=O)O)=CC[C@H]2c2cccc(Cl)c2)cc1,138*,-3,-17,-6,x
CCN1C(=O)[C@H]2[C@@H](c3ccc(-c4ccc(OC)cc4)cc3)N3CCC[C@@]3(C(=O)OC)[C@H]2C1=O,-8,-8,90*,7,11
COC(=O)c1ccc(COc2ccccc2/C=C(\C#N)C(=O)Nc2ccccc2C)cc1,x,-3,-2,-11,3
CCc1ccc(OC)c(S(=O)(=O)Nc2ccc(Cc3ccncc3)cc2)c1,23,101*,82,-102,3
Cc1ccc(-n2nc3c(=O)n(C(C)C(=O)NCCC4=CCCCC4)nc(C)c3c2C)cc1 (stereo not given),12,16,59,6,9
CS/C(=N\S(=O)(=O)c1ccc(N)cc1)NS(=O)(=O)c1cccs1,-2,1,-30,-12,-30
CCOc1ccc(NC(=S)N2CCn3c(nc4ccccc43)C2)cc1,-16,5,x,x,u
O=C(Nc1ccc2nc3n(c(=O)c2c1)CCCCC3)c1ccccc1[N+](=O)[O-],-9,-4,-13,32,-1
CC1=NN(c2ccccc2)C(=O)/C1=C/c1c(O)n(-c2ccc(F)cc2)[nH]c1=O,87*,3,-37,16,1
Cc1ccc(-c2csc(N3CCC(C(N)=O)CC3)n2)cc1,-6,-2,-50,-8,x
O=C(Nc1ccc(N2CCN(C(=O)c3ccc(Cl)cc3)CC2)cc1)c1ccc([N+](=O)[O-])o1,x,x,98*,-30,1
O=C(O)Cn1cnc2c(OCc3ccccc3)ncnc21,x,-5,-11,-3,x
SMILES,CSC inhib,Beta apoptosis,Shn3 3UTR inh,PfHsp90 set2,Calb FLC
Cn1cc([N+](=O)[O-])c(C(=O)Nc2ccc(C3CCCCC3)cc2)n1,117*,-15,-26,-29,37
CNc1c2cccc(C)c2nc2c(C(=O)NCCN(C)C)cccc12,x,x,97*,-3,x
Cc1[nH]c2ccccc2c1/C=N/Nc1ccccc1[N+](=O)[O-],77*,17,-5,-11,-5
C#CCOCCOCCOCCNc1nc(N2CCN(C(=O)CCCCCCCCCCNC(=O)[C@@H](CCSC)n3cc(CCO)nn3)CC2)nc(N2CCN(C(=O)CCCCCCCCCCNC(=O)[C@H]([C@@H](C)CC)n3cc(CCCCCN)nn3)CC2)n1,-5,99*,x,x,x
O=C1c2cccc3cccc(c23)C(=O)N1CCN1CCN(CC(O)COCc2ccc(Cl)cc2)CC1 (stereo not given),82*,-1,31,-6,-26
COc1nccc(NCc2ccccc2)c1C#N,-1,-12,-18,x,22
O=C(NCc1cccnc1)c1ccc(NC(=O)c2ccc([N+](=O)[O-])cc2)cc1,-2,104*,50,-18,-24
CN1C(=O)C(N=Nc2ccc([N+](=O)[O-])cc2)SC1=S (stereo not given),x,x,-7,114*,x
S=C(NCCSCc1c(Cl)cccc1Cl)Nc1ccccc1,x,4,12,x,95*
CC(/C=N\NC(=O)Cn1c(C)nc2ccccc21)=C\c1ccccc1,-2,32,85*,-4,-3
Cc1ccc(CNC(=O)[C@H](C)NC(=O)C2CCN(C(=O)[C@@H]3CCCN3C(=O)OC(C)(C)C)CC2)cc1,-6,3,6,19,1
N=c1ccn(CC(=O)c2ccc(-c3ccccc3)cc2)cc1,19,134*,63,x,-2
CCc1ccc(C(=O)NNc2cc(Cl)ccc2Cl)cc1,5,92*,78,29,0
C#CCOc1ccc(/C=C2\SC(=S)N(Cc3cccnc3)C2=O)cc1,79*,x,16,-2,-31
CC(O)CNc1nc2c(c(=O)n(C)c(=O)n2C)n1Cc1cccc(C(F)(F)F)c1 (stereo not given),-17,-6,12,x,2
Nc1nnc(SCC(=O)Nc2ccccc2N2CCOCC2)s1,0,-9,3,5,2
CC(C)CC(=O)NC(c1cccs1)c1ccc2cccnc2c1O (stereo not given),102*,110*,89*,104*,107*
Cc1ccc(/C=N\NC(=O)COc2ccc(C)cc2[N+](=O)[O-])cc1,-1,-10,-9,-5,-6
CCCCCCCCCCCCN1[C@@H](CC(C)=O)c2cc(F)ccc2S1(=O)=O,80*,6,45,x,3
Oc1ccc(C=NNc2ccccn2)c(O)c1,x,x,86*,15,x
CCOc1ccc(C(=O)c2cc([N+](=O)[O-])ccc2N2CCOCC2)cc1,58,79*,4,-1,-11
COc1ccc(CCNC(=O)c2c(O)c3cccc4c3n(c2=O)CC4)cc1,32,-7,12,6,-20
CS(=O)(=O)c1cccc(-c2nnc(NC(=O)CCS(=O)(=O)c3ccccc3)o2)c1,-5,-7,-9,-12,-3
Cn1nc(C(=O)N2CCN(C(c3ccccc3)c3ccccc3)CC2)c2ccccc2c1=O,-9,-1,13,-21,25
CC1CCC(C(C)C)C(OC(=O)Cn2c(-c3ccccc3)[n+](C)c3ccccc32)C1 (stereo not given),17,104*,86*!,-10,17
CC(C)(C)c1ccc(S(=O)(=O)N2CCN(C(=O)C3=COCCO3)CC2)cc1,x,2,22,-9,x
O=C1OC(CC(=O)N(Cc2nnc(-c3ccccc3Cl)o2)C2CC2)c2ccccc21 (stereo not given),14,-4,8,9,x
